ChEMBL document CHEMBL3988442, “University of Dundee, Small-Polar-MMV Screening Library” (2021)
About 13,000 (27%) of roughly 48,000 compounds showed an effect of 50% or more. This is one part of the list.

What follows are compounds tested on Wolbachia pipientis (assay: Anti-Wolbachia Cell-Based Screen). Conditions: 5 µM.
Format: functional
Set-up: scale not given: in the data most compounds retested in dose-response had high values

Row | Structure (SMILES) | Percent Effect [%]
1 | Cc1ccc(C(=O)N2CCN(c3ncnc4nc(N)ccc34)CC2)cc1 | -17.64
2 | COc1ccc(S(=O)(=O)N2C[C@@H]3CN(C)CCO[C@@H]3C2)cc1 | 104.2
3 | Cc1nc(N2CCOCC2)sc1C(=O)NCC(C)(C)N1CCCCC1 | 59.39
4 | CNc1nccc(C2CCCCN2Cc2cnn3cccnc23)n1 (stereo not given) | 117.1
5 | COc1ccccc1CNC(C)c1ccc2[nH]c(=O)[nH]c2c1 (stereo not given) | 98.3
6 | CCOCCCNC(=O)c1nn(CC)cc1Cl | 13.91
7 | c1cn(Cc2ccc(N3CCCN(C4CCCC4)CC3)nc2)cn1 | 96.41
8 | CN(C)Cc1nc2c(o1)CN(C(=O)c1ccncc1F)C2 | -6.758
9 | N#Cc1cc(N2CCC(CS(N)(=O)=O)CC2)c2ccccc2n1 | 3.151
10 | Cc1cc(-c2cnc(N3CCN(C)CC3)nc2-c2ccc(C)s2)on1 | -10.07
11 | CC(C)(C)c1noc(CCCC(=O)N2CCNC(=O)C2)n1 | -4.153
12 | CN1CC(c2ccccc2)CC12CCN(C(=O)c1c(Cl)cnn1C)CC2 (stereo not given) | 11
13 | CCc1cnc(CN(C(C)=O)C2CCN(CCN3CCCCC3)C2)o1 (stereo not given) | 112.7
14 | NC1CCN(c2nccn3c(=O)[nH]nc23)CC1 | 124.1
15 | Cc1nc2c(c(NC3CC3)n1)CCN(C(=O)CCO)CC2.O=C(O)C(F)(F)F | -1.283
16 | c1ccc(COC[C@]23COC[C@H]2CN(c2ncccn2)C3)nc1 | 107.1
17 | Cc1cc(-n2cncn2)n2ncnc2n1 | 116
18 | Cc1noc(C)c1C(=O)N(Cc1ccsc1)CC1CCCO1 (stereo not given) | -86.84
19 | CCN1CCO[C@@H]2CN(C(=O)c3cocn3)C[C@@H]2C1.O=C(O)C(F)(F)F | -9.016
20 | COc1ccc(S(=O)(=O)C(C)C(=O)NCCOc2cccc(C)c2)cc1 (stereo not given) | 1.494
21 | CC(C)(C)n1ncc2c1NC(=O)CC2c1ccc(OCC(N)=O)cc1 (stereo not given) | -0.952
22 | CC(C#N)(NC(=O)COc1ccccc1Br)C1CC1 (stereo not given) | 18.27
23 | Cc1ncc(CC(=O)N2CCC3(CCC(=O)N(C4CC4)C3)CC2)c(=O)[nH]1 | 3.916
24 | CSc1cc2c(cc1NC(=O)N(C)Cc1cnn(C)c1)OCCO2 | -6.777
25 | CC(=O)c1cccc(OCCCC(=O)N(C)Cc2cscn2)c1 | 4.484
26 | CSc1ccc(-c2nc(CN3CCC(NC(C)=O)CC3)c(C)o2)cc1 | 26.44
27 | CC(C)Cc1noc(CN2CCN(CCO)CC2)n1 | -13.58
28 | O=C(Cc1cccc(O)c1)N1CCC2(CC1)c1ccccc1CC2O (stereo not given) | -3.302
29 | Cc1cc(F)c(S(=O)(=O)NCc2ccnc(N(C)C)n2)cc1F | -5.146
30 | CNC(=O)C(C)(C)NC(=O)c1cc(COc2ccccc2OC)[nH]n1 | 6.418
